Laboratory results from PubChem BioAssay (NCATS).
Inconclusive results are not listed. Where a call stands in place of a potency, no number is given. The source made the active and inactive calls. Unless noted, calls come from the whole dose curve; as a rule, active = well fitted curve in the direction sought with a large enough effect; inconclusive = small, poorly fitted or top-dose-only effect, or another doubt; inactive = no such curve, though single readings can be large; an effect the other way counts as inactive or inconclusive.

Columns and labels:
[1] = target: Cytochrome P450 3A4 (Homo sapiens) (UniProt P08684); assay: qHTS Assay for Activators of Cytochrome P450 3A4 (AID 885); note: nearly all actives have a fitted effect of over 65% in size
How it was run: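 CYP3A4 activity: Luciferin-PPXE O-dealkylation, 25uM substrate, 200mM KPO4, RT throughout. Read-out is luciferase luminescence; higher values reflect activation.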

[2] = Confirmation and Secondary Assay for Modulators of Hemoglobin Beta Chain Splicing at IVS2 654 locus (AID 910);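 note: HeLa cells stably carrying EGFP split by mutant beta-globin IVS2-654 intron; per-well total GFP intensity by laser scanning cytometry after 2-day treatment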
How it was run: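 Readout: per-well total peak green fluorescence (488 nm ex, 500–520 nm em) from objects 5–250 µm, reflecting correct splicing of an EGFP-654 reporter. Compounds were applied for 2 days at 37 °C to overnight-plated HeLa EGFP-654 cells; controls were DMSO and 500 nM IVS2-654 PNA.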

[3] = Confirmation and Secondary Assay for Modulators of Hemoglobin Beta Chain Splicing at IVS2 705 locus (AID 930);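 note: HeLa cells stably expressing the EGFP-705 splicing reporter; GFP fluorescence per well restored by corrected splicing of the IVS2-705 intron in EGFP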
How it was run: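 HeLa IVS2-705 EGFP reporter cells, 500/well, compound 2 d at 37C; correct splicing yields fluorescent EGFP. Control: 500 nM antisense PNA. Read-out: total peak GFP intensity.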

[4] = qHTS Assay for Lipid Storage Modulators (AID 1519; calls by dose curve); settings: Drosophila S3 cells, BODIPY lipid droplet/cell ratio, laser cytometry, cells loaded with oleic acid; for activity change, negative = inhibition: at 57.5 µM (top of the series)
How it was run: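 Cells seeded at 5,000 per well were treated with compounds over a concentration series and loaded with oleic acid (400 uM, as added). Lipid droplet fluorescence (488 nm excitation, 500-530 nm channel) was read by laser-scanning cytometry and normalized to 20 uM Triacsin C.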

[5] = target: Ubiquitin carboxyl-terminal hydrolase 1 (Homo sapiens) (UniProt O94782); assay: Inhibitors of USP1/UAF1: Pilot qHTS (AID 504865);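 note: rhodamine fluorescence freed from ubiquitin-rhodamine substrate followed over time; top concentration of the series differs between compounds; nearly all actives have a fitted effect of over 35% in size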
How it was run: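 USP1/UAF1 complex (1nM) preincubated with compound 15 min at room temperature, then Ub-Rho substrate (150nM final) added. Fluorescence read kinetically at 480/540 nm, 6 reads every 60 seconds. Buffer: 50mM HEPES pH 7.8, 0.5mM EDTA, 0.1 mg/ml BSA, 1mM TCEP, 0.01% Tween-20.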

[6] = measured here: cell count channel max response
[7] = measured here: lipid channel max response

Cytochrome P450 3A4 (Homo sapiens), sequence (P08684 whole entry, looked up): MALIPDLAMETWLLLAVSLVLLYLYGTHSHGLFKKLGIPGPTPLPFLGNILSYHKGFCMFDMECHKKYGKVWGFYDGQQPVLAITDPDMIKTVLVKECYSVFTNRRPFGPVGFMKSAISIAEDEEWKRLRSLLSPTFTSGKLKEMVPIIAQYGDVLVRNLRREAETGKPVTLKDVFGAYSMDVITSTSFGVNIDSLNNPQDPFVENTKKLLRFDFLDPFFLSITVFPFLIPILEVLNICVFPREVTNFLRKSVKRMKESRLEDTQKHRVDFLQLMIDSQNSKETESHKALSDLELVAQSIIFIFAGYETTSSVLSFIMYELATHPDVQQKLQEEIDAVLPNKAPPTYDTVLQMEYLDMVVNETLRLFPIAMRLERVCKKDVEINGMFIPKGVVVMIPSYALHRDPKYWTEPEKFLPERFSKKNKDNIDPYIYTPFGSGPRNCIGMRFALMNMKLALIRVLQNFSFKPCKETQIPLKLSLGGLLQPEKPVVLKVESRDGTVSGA
Ubiquitin carboxyl-terminal hydrolase 1 (Homo sapiens), sequence (O94782 whole entry, looked up): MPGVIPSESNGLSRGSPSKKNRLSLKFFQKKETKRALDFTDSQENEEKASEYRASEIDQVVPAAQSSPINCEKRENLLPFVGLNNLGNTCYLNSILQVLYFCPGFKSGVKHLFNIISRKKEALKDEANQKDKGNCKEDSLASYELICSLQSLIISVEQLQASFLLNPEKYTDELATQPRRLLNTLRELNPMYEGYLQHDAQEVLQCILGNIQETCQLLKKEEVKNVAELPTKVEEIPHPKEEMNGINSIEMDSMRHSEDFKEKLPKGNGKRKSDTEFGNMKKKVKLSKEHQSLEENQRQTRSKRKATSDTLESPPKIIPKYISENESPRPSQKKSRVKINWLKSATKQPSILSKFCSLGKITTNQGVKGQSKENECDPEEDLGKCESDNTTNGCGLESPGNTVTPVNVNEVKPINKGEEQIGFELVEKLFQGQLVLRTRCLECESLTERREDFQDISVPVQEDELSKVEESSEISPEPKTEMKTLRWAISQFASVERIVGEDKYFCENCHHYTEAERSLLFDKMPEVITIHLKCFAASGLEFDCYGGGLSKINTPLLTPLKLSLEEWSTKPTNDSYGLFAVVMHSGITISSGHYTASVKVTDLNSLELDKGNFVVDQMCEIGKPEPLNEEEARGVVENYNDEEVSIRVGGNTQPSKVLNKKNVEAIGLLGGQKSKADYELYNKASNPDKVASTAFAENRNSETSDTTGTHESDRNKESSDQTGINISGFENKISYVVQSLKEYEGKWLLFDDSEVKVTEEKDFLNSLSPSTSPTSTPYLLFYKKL

SMILES | Potency [1] | Potency [2] | Potency [3] | activity change, negative = inhibition [4] | max response [4, 6] | max response [4, 7] | Potency [5]
Cc1cc(=O)oc2c(O)c(O)ccc12 | inactive | inactive | inactive | -5.44% (inactive) | -3.48% | -9.34% | inactive
Oc1ccc2c(c1)OC(c1ccc(O)c(O)c1)C(O)C2 (stereo not given) | inactive | inactive | inactive | 6.52% (inactive) | -5.73% | 1.34% | inactive
COc1ccc(-c2coc3cc(O)ccc3c2=O)c(OC)c1 | inactive | inactive | inactive | -0.403% (inactive) | 3.06% | 3.26% | inactive
COc1ccc(C2CC(=O)c3ccc(OC)cc3O2)cc1 (stereo not given) | inactive | inactive | inactive | 10.2% (inactive) | 32.1% | 45.7% | inactive
CC(=O)OC1CC(OC(C)=O)[C@]2(C)C(CC(OC(C)=O)[C@]3(C)C2CC[C@@]2(C)C(c4ccoc4)OC(=O)C4O[C@]432)C1(C)C (stereo not given in full) | inactive | inactive | inactive | 0.867% (inactive) | -4.64% | -0.493% | inactive
CCCC1OC2CC3C4CCC5=CC(=O)C=CC5(C)C4C(O)CC3(C)[C@]2(C(=O)CO)O1 (stereo not given in full) | inactive | inactive | inactive | 8.38% (inactive) | 24.3% | 37.9% | inactive
COc1ccc(C2Oc3cc(OC)cc(OC)c3CC2O)cc1 (stereo not given) | inactive | inactive | inactive | 5.15% (inactive) | 15.1% | 23.9% | inactive
C=C[C@]1(C)CC(=O)[C@@]2(O)[C@@]3(C)C(O)CCC(C)(C)C3C(O)C(OC(C)=O)[C@@]2(C)O1 (stereo not given in full) | inactive | inactive | inactive | 3.86% (inactive) | 19.4% | 25.9% | inactive
CC(=O)OC1CC2C(C)(C)C=CC(=O)[C@@]2(C)C2CC[C@@]3(C)C(c4ccoc4)OC(=O)C4OC43[C@]12C (stereo not given in full) | inactive | inactive | inactive | 5.35% (inactive) | -8.35% | -1.42% | inactive
C=CC(C1=CC(=O)C=CC1=O)c1ccccc1 (stereo not given) | inactive | inactive | inactive | 7.07% (inactive) | 8.2% | 16.8% | inactive
CC1(C)C[C@@H]2C(=O)CCC3O[C@@]3(C)CCC21 (stereo not given in full) | inactive | inactive | inactive | 3.76% (inactive) | 20.7% | 26.4% | inactive
Oc1ccc(C2Oc3cc(O)cc(O)c3CC2O)cc1 (stereo not given) | inactive | inactive | inactive | 14.6% (inactive) | -6.15% | 20.5% | inactive
CCCCN1CCCCC1C(=O)Nc1c(C)cccc1C (stereo not given) | inactive | inactive | inactive | 7.02% (inactive) | 11.8% | 21.2% | inactive
CC(C)=CCc1c(O)cc2oc(C)cc(=O)c2c1O | inactive | inactive | inactive | 2.12% (inactive) | -3.81% | -0.981% | inactive
COc1cc2cc[n+]3cc4c(OC)c(OC)ccc4cc3c2cc1OC | inactive | inactive | inactive | 10.9% (inactive) | 22.9% | 39.6% | inactive
CC(=O)C1CCC2C3CC(C)C4=CC(=O)CC[C@@]4(C)C3C(O)C[C@@]12C (stereo not given in full) | inactive | inactive | inactive | 8.05% (inactive) | 8.18% | 24.3% | inactive
CC1CC2C3CCC4=CC(=O)C=C[C@]4(C)[C@@]3(Cl)C(O)C[C@]2(C)C1(OC(=O)c1ccco1)C(=O)CCl (stereo not given in full) | inactive | inactive | inactive | 12.6% (inactive) | -6.79% | 6.32% | inactive
COC(=O)/C(=C1\OC(=O)C(c2ccccc2)C1=O)c1ccccc1 (stereo not given) | inactive | inactive | inactive | 5.87% (inactive) | 11.1% | 17.7% | inactive
CC1(C)C(=O)C2C[C@]3(O)C4=CC(=O)OC(c5ccoc5)[C@]4(C)CCC3[C@](C)(C2=O)C1CC(=O)O (stereo not given in full) | inactive | inactive | inactive | 3.73% (inactive) | 1.91% | 6.28% | inactive
C#C[C@@]1(O)CCC2C3CCC4=CC(=O)CCC4C3CC[C@@]21CC (stereo not given in full) | inactive | inactive | inactive | 8.95% (inactive) | 17.8% | 32.9% | inactive
